Drawing on PubChem BioAssay (NCATS), this text covers outcome and Potency for 19 compounds.

Structures are written as SMILES. Records with an inconclusive call do not appear. Active and inactive are the calls of the source. Calls come from the whole dose curve; as a rule, active = well fitted curve in the direction sought with a large enough effect; inconclusive = small, poorly fitted or top-dose-only effect, or another doubt; inactive = no such curve, though single readings can be large; an effect the other way counts as inactive or inconclusive.

The nature of assay [1]: Cellular Toxicity (caspase-3) HepG2 (AID 654).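 Note: cells exposed to compound for 16 hours before reading.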 The method in brief: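 Caspase 3/7 activation in HepG2 is measured as rising luminescence after a 16 hr treatment at 37 °C. Values are scaled between DMSO basal and 100 uM tamoxifen, and AC50 is fitted with the Hill equation.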
Assay [2] can be described thus: Cellular Toxicity (caspase-3) Jurkat (AID 655).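 Note: cells exposed to compound for 16 h at 37 °C before reading.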 The method in brief: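 5000 Jurkat cells/well; compound 16 hr, 37 °C; Caspase-Glo 3/7 added, 20 min RT; luminescence read. Norm: DMSO = 0%, tamoxifen 100 uM = 100%. AC50, Hill model.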
Assay [3] is described as follows: Cellular Toxicity (caspase-3) HUV-EC-C (AID 656). The method in brief: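 qHTS; HUV-EC-C, 1000 cells/well; 5 hr settle, 16 hr cmpd, 37°C; Caspase-Glo 3/7, 20 min RT; luminescence. Norm: DMSO = 0%, tamoxifen 100 uM = 100%. Hill-fit AC50.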
A short description of assay [4]: Cellular Toxicity (caspase-3) SHSY5Y (AID 657).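 Note: cells exposed to compound for 16 hours at 37 °C.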 The essentials: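 qHTS, SH-SY5Y, 1500 cells/well, 5 h pre-incubation 37 °C; compound 16 h 37 °C; Caspase-Glo 3/7 1 h RT; luminescence. Norm.: DMSO = 0, 10 uM staurosporine = 100%. Hill fit → AC50.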
The nature of assay [5]: Cellular Toxicity (caspase-3) BJ (AID 658). The essentials: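 Plated BJ cells (1000/well) rested 5 hr, received compound for 16 hr at 37 °C, then Caspase-Glo 3/7 reagent for 1 hr at room temperature before luminescence reading.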
Assay [6] is described as follows: Cellular Toxicity (caspase-3) MRC-5 (AID 659). The essentials:
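Apoptosis readout in MRC-5 cells: luciferase light generated after caspase 3/7 cleaves a peptide-aminoluciferin substrate, measured post 16 hr compound incubation at 37 °C.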

Assay [7] can be described thus: Cellular Toxicity (caspase-3) Mesangial (AID 660).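 Note: combined caspase 3 and 7 activity read by Caspase-Glo luminescence; cells exposed to compound for 16 h before the caspase read.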 The method in brief:
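Seed cells derived from normal human renal glomeruli, incubate 5 h, add compounds across concentrations and incubate 16 h at 37 °C. Caspase 3/7 activation is then quantified by luciferase light, with AC50 derived by Hill modeling.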

The nature of assay [8]: Cellular Toxicity (caspase-3) SK-N-SH (AID 661). The method in brief: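 Cells were seeded and incubated 5 hr at 37 °C, dosed with compound over a concentration range for 16 hr, then given Caspase-Glo 3/7 reagent for 1 hr at room temperature before luminescence reading.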
Assay [9] in a line: Cellular Toxicity (caspase-3) H-4-II-E (AID 663).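 Note: cells exposed to compound for 16 hr before readout.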 The method in brief: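 Caspase 3/7 activation measured in H-4-II-E cells in complete culture medium after 16 hr treatment at 37 °C, using luciferase-coupled substrate readout; AC50 values come from Hill-equation fits of normalized concentration-response data.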
Assay [10] in a line: Cellular Toxicity (caspase-3) Hek293 (AID 664).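 Note: cells exposed to compound for 16 h at 37 °C before readout.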 The essentials:
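qHTS, HEK293 (human embryonic kidney), 16 h cpd exposure in complete medium. Caspase-3/7 activation = luminescence increase; normalized to DMSO/100 uM tamoxifen; Hill-fit AC50.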

A short description of assay [11]: Cellular Toxicity (caspase-3) N2a (AID 665).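 Note: compound exposure lasted 16 h at 37 °C before readout.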 The method in brief:
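Caspase-3/7 activation, measured as increased luminescence from aminoluciferin release, is quantified in mouse N2a cells exposed to compounds for 16 h. Values are normalized to DMSO and 10 uM staurosporine, with AC50 derived by Hill modelling.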

The nature of assay [12]: Cellular Toxicity (caspase-3) NIH 3T3 (AID 666).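 Note: caspase signal read after 16 h compound exposure.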 The essentials: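 Cells were plated at 1000 per well and incubated 5 hr at 37°C, then compound was added for 16 hr. Caspase-Glo 3/7 reagent followed for 20 min at room temperature before luminescence was read.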
Assay [13] is described as follows: Cellular Toxicity (caspase-3) Renal Proximal Tubule (AID 667).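 Note: cells exposed to compound for 16 hours at 37 °C before detection.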 The method in brief:
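AC50 derived by standard Hill fit of concentration-response data, normalized between DMSO basal and 10 uM staurosporine as 100% stimulation. Cells: primary rat kidney proximal tubule, 16 h treatment at 37 °C.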

The target in assay [14] is Cytochrome P450 3A4 (Homo sapiens) (UniProt P08684). Briefly: qHTS Assay for Activators of Cytochrome P450 3A4 (AID 885). Note: nearly all actives have a fitted effect of over 65% in size. The essentials:
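CYP3A4 activity: Luciferin-PPXE O-dealkylation, 25uM substrate, 200mM KPO4, RT throughout. Read-out is luciferase luminescence; higher values reflect activation.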

Assay [15] shares this target. Briefly: qHTS Assay for Inhibitors and Substrates of Cytochrome P450 3A4 (AID 884). Note: nearly all actives have a fitted effect of over 50% in size. Note: potency is the fitted concentration of half-maximal effect. The method in brief: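 Luminescent readout of luciferin produced by CYP3A4 (20 nM) dealkylation of Luciferin-PPXE, 25 uM (its KM). NADPH-driven reaction ran 60 min at RT after 10 min compound preincubation; data scaled to 57 uM ketoconazole as 100% inhibition.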
The target in assay [16] is Cytochrome P450 2D6 (Homo sapiens) (UniProt P10635). Briefly: qHTS Assay for Inhibitors and Substrates of Cytochrome P450 2D6 (AID 891). Note: nearly all actives have a fitted effect of over 60% in size. Note: potency is the fitted concentration of half-maximal effect. The essentials:
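Luminescent read-out of luciferin formed by 5 nM human CYP2D6 demethylating 30 uM Luciferin-ME EGE (Km level) over 60 min at room temperature after NADPH regeneration addition. Data normalized to full inhibition by 1.43 uM quinidine.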

Cytochrome P450 3A4 (Homo sapiens), sequence (P08684 whole entry, looked up): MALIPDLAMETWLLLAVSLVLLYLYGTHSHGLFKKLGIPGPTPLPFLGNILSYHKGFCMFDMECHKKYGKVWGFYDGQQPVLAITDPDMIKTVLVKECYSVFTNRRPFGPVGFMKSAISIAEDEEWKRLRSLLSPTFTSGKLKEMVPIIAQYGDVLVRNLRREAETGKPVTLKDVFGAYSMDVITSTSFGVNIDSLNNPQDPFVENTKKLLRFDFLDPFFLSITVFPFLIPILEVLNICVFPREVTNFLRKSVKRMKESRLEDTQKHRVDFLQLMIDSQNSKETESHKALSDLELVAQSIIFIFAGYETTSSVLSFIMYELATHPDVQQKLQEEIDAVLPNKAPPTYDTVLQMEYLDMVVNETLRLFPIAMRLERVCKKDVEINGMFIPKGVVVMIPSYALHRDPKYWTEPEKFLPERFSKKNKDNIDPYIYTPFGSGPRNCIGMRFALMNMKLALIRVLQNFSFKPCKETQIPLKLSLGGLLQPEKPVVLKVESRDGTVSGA
Cytochrome P450 2D6 (Homo sapiens), sequence (P10635 whole entry, looked up): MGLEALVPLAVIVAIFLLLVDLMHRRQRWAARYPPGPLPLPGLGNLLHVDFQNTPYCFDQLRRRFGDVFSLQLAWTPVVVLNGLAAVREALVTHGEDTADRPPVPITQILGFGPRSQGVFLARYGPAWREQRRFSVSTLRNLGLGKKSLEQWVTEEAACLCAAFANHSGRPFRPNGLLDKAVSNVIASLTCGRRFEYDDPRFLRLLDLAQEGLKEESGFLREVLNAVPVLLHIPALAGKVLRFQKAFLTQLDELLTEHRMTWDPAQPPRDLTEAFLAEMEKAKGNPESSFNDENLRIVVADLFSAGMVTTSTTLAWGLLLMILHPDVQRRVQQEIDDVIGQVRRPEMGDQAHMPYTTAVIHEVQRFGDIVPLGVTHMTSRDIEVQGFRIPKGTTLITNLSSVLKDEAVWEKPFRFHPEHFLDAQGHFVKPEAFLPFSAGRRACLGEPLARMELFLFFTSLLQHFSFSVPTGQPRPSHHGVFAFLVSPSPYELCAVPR

`CCOP(=O)(NC(C)C)Oc1ccc(SC)c(C)c1` (stereo not given): the compound was classed as inactive in assay [1], in assay [2], in assay [3], in assay [4], in [5] and in [6]. The outcome in [7], in [8], in assay [9], in assay [10], in assay [11] and in assay [12] was inactive. In addition, the result in [13] and in assay [14] was inactive.
For `CCCCCCCCCCCCCCCC[N+](C)(C)C`, in assay [15], the Potency entry is “inactive”.
Take `c1cc2ccc3cccc4ccc(c1)c2c34`: the compound was called inactive in [1], in [2], in assay [3], in assay [4], in [5] and in assay [6]. Further, the result in [7], in assay [8], in assay [9], in assay [10], in [11] and in [12] was inactive. The compound was classed as inactive in assay [13] and in assay [14].
In the case of `COc1cc2c(cc1OC)[C@@H]1C(=O)c3ccc4c(c3O[C@@H]1CO2)C=CC(C)(C)O4`, the result in [14] was inactive. Moreover, the Potency in assay [16] is 63.1 nM (active).
Take `CCn1cc(C(=O)O)c(=O)c2cc3c(cc21)OCO3`: in assay [16], the Potency result was “inactive”.
Take `O=[N+]([O-])c1cc([N+](=O)[O-])c2ccccc2c1`: the outcome in assay [1], in assay [2], in [3], in [4], in assay [5] and in assay [6] was inactive. Also, the compound was called inactive in assay [7], in assay [8], in assay [9], in assay [10], in assay [11] and in assay [12]. Moreover, the result in [13] was inactive. The Potency result in [15] is “inactive”.
With `CCCCOC(=O)c1ccccc1C(=O)OCc1ccccc1`, the call in assay [1], in assay [2], in [3], in [4], in [5] and in [6] was inactive. For the same compound, the call in assay [7], in [8], in assay [9], in assay [10], in assay [11] and in [12] was inactive. In addition, the outcome in assay [13] and in assay [14] was inactive.
On to `C1CCC(NC2CCCCC2)CC1`, for which the result in assay [1], in assay [2], in assay [3], in assay [4], in assay [5] and in assay [6] was inactive. Further, the result in assay [7], in assay [8], in [9], in assay [10], in [11] and in [12] was inactive. For the same compound, the call in assay [13] was inactive. Moreover, the Potency result in assay [15] is “inactive”.
Turning to `Cc1cc(O)ccc1Cl`, the call in assay [1], in assay [2], in [3], in [4], in assay [5] and in [6] was inactive. Also, the compound was classed as inactive in assay [7], in [8], in assay [9], in [10], in [11] and in assay [12]. In addition, the result in assay [13] was inactive. Moreover, in assay [15], the Potency entry is “inactive”.
In the case of `CC[C@@H]1C(=O)OC[C@@H]1Cc1cncn1C`, in assay [15], the Potency is 12.6 µM (active). The call in assay [14] was inactive.
In the case of `Nc1ccc(Cl)cc1`, the compound was classed as inactive in assay [1], in assay [2], in [3], in [4], in assay [5] and in assay [6]. Also, the result in assay [7], in assay [8], in [9], in assay [10], in assay [11] and in [12] was inactive. Moreover, in assay [13], the compound was called inactive. Moreover, in assay [15], the Potency result is “inactive”.
Regarding `COc1ccc(C(c2ccc(OC)cc2)C(Cl)(Cl)Cl)cc1`, the compound was classed as inactive in assay [1], in assay [2], in assay [3], in assay [4], in [5] and in assay [6]. The result in [7], in [8], in assay [9], in [10], in assay [11] and in assay [12] was inactive. In addition, the compound was called inactive in assay [13]. Moreover, the Potency entry in assay [15] is “inactive”.
Regarding `COc1ccc(C(=O)c2c(C)n(CCN3CCOCC3)c3cc(I)ccc23)cc1`, the Potency in assay [15] is 5.01 µM (active). For the same compound, the call in [14] was inactive.
Take `OCCCBr`: the outcome in assay [1], in [2], in assay [3], in assay [4], in [5] and in assay [6] was inactive. The result in assay [7], in assay [8], in assay [9], in assay [10], in assay [11] and in [12] was inactive. Also, in [13], the compound was classed as inactive. Also, the Potency result in [15] is “inactive”.
With `O=[N+]([O-])c1c2ccccc2cc2ccccc12`, the compound was called inactive in [1], in assay [2], in [3], in [4], in assay [5] and in assay [6]. The call in assay [7], in [8], in [9], in assay [10], in [11] and in assay [12] was inactive. Moreover, the outcome in assay [13] and in [14] was inactive.
For `O=C(O)CCCOc1ccc(Cl)cc1Cl`, the Potency result in assay [15] was “inactive”.
For `C=CC(=O)NCNC(=O)C=C`, the compound was called inactive in [1], in [2], in assay [3], in assay [4], in assay [5] and in assay [6]. Further, the call in assay [7], in [8], in [9], in assay [10], in assay [11] and in assay [12] was inactive. Besides, the call in assay [13] was inactive. Moreover, the Potency result in assay [15] is “inactive”.
With `Nc1ccccc1N`, in assay [14], the call was inactive.
For the compound `C#CC1(O)CCC2C3CCC4=CC(=O)CCC4(C)C3CCC21C` (stereo not given), in assay [15], the Potency entry was “inactive”.
